Assay results as given in publication PMC12701074.

These substances were tested against Histone H2B type 1-L (UniProt Q99880) (assay: cross-link between two proteins; cross-linking mass spectrometry).

Listed as a hit, yes:
Large ribosomal subunit protein uL18, P46777
Large ribosomal subunit protein eL6, Q02878
Small ribosomal subunit protein eS8, P62241
